Most compounds without a hit are left out; they make up all but 11% or so of the library.
Pf growth 96h = P. falciparum growth inhibition at 96 hours | 320,000 tested, 6.9% active | Potency, µM (top dose mostly 28.7 µM), without a hit: top-dose activity change, negative = inhibition, most hits filed as inhibitors | P. falciparum luciferase reporter growth, 96 h | AID 504834
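P. falciparum expressing integrated firefly luciferase, in erythrocytes at 2% hematocrit, 0.05% parasitemia, incubated with compounds 96 h at 37 C, 5% CO2. Growth inhibition read as loss of luminescence; two-generation exposure targets delayed-death apicoplast inhibitors.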
Pf growth 48h = P. falciparum growth inhibition at 48 hours (one generation). P. falciparum luciferase growth in erythrocytes, 48 h. Potency, µM (highest dose often 28.7 µM), for inactives: top-dose activity change, negative = inhibition, actives largely listed as inhibitors. 310,000 tested, 5.9% active
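Erythrocytes infected with P. falciparum carrying an integrated firefly luciferase reporter (2% hematocrit, 0.1% parasitemia final) were exposed to compounds in RPMI 1640 with 0.5% Albumax at 37 C, 5% CO2. Growth inhibition was scored as reduced luminescence.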
HCV inh = inhibitors of hepatitis C virus infection; Potency, µM (titrated, usually from 41.8 µM), inactives show at the top dose activity change, negative = inhibition, hits mostly inhibitors; 340,000 tested, 3.4% active; AID 651820; Huh7.5.1 HCVcc-Cre infection, luciferase reporter, 44 h
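Seed cells (1,000/well) for 4 h; treat with compound and infect with HCVcc-Cre, moi about 0.5. Incubate 44 h, then detect luciferase activity.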
AMA1 RON2 block = disrupts binding of P. falciparum AMA1 to RON2; Potency, µM (series often up to 58.2 µM), without a hit: at the top dose activity change, negative = inhibition, most hits filed as inhibitors; AID 720542; 360,000 tested, 0.2% active; AlphaScreen AMA1-biotinylated RON2 peptide binding;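 also: 0% = vehicle wells and -100% = peptide control; nearly all actives have a fitted effect of over 45% in size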
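AMA1 (3D7) with his tag at 25 nM final met compounds first, then biotinylated RON2 peptide at 25 nM; detection used donor plus acceptor beads, 10 µg/mL apiece, read by AlphaScreen after 30 min at room temperature.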
An asterisk follows results filed as active; ? = inconclusive; / = no result shown; ! = a repeat was not active; [ ] = dose if it differs, or a comment. Calls follow the shape of the dose curve; as a rule, active = well fitted curve in the direction sought with a large enough effect; inconclusive = small, poorly fitted or top-dose-only effect, or another doubt; inactive = no such curve, though single readings can be large; an effect the other way counts as inactive or inconclusive. Unless noted, % is scaled to controls: 0 for no effect and ±100 for the full control effect; potency is read from the fitted curve at half-maximal effect.

SMILES | Pf growth 96h | Pf growth 48h | HCV inh | AMA1 RON2 block
CCc1ccc(-c2nc(CN3CCCC(C(=O)NCCc4ccc(OC)c(OC)c4)C3)c(C)o2)cc1 (centres undefined) | ? | ? | 8.91µM* | -8.9%
CO/N=C/C(C#N)=C/c1ccc(OC)c(OC)c1 | 12.6% | -16.9% | ? | 10.1%
COc1ccc(-c2csc(NC(=O)c3cccc(N4C(=O)CCC4=O)c3)n2)cc1OC | -29.8% | ? | ? | -13.5%
FC(F)(F)COc1cc(-c2nnc(SCc3ccccc3)n2Cc2ccco2)cc(OCC(F)(F)F)n1 | 11.7µM* | 6.57µM* | ? | -4.2%
CC1CN(CC(=O)Nc2cccc(C(=O)Nc3cccc(C(F)(F)F)c3)c2)CC(C)O1 (centres undefined) | 0.147µM* | / | ? | -6.8%
O=C(Cn1nc(C(=O)O)c2ccccc2c1=O)Nc1cccc(S(=O)(=O)N2CCCC2)c1 | -1.0% | 16.8% | 13.6% | -3.5%
Cc1ccc(N/N=C(\Cc2nc3ccccc3[nH]2)c2ccccc2)cc1 | ? | 9.28µM* | ? | 24.9%
Cc1nnc(SCC(=O)Nc2cccc(S(=O)(=O)NC3=NCCCCC3)c2)n1Cc1ccccc1 | -19.5% | -17.5% | ? | 1.8%
CCN1C=C(C(=O)OC)C(c2cccc(C)c2)C(C(=O)OC)=C1 | 11.7µM* | / | -3.7% | 55.9%
COC(=O)c1cccc(Nc2ncnc3ccc(C)cc23)c1 | ? | / | -22.7% | -6.0%
CCCCCCOC(=O)C[N+](C)(C)CCOC1CC2CCC1(C)C2(C)C (centres undefined) | 0.738µM* | 1.65µM* | 3.2% | 47.9%
CC(Oc1ccccc1)C(=O)N=Nc1c(O)[nH]c2ccc([N+](=O)[O-])cc12 (centres undefined) | -19.1% | -5.2% | -8.2% | 31.6µM*
CN1CCN(C(=S)NC(=O)c2ccccc2Cl)CC1 | -22.0% | 0.0% | 18.7% | -3.6%
NC(=O)c1cc[n+](CC2=C(C(=O)[O-])N3C(=O)[C@@H](NC(=O)Cc4cccs4)[C@@H]3SC2)cc1 | -13.3%[12.8 µM] | -12.1%[12.8 µM] | / | /
Cc1sc2nc(CN(C(=O)NC3CCCCC3)C3CCCCC3)[nH]c(=O)c2c1C | ? | -2.2% | 4.3% | -2.8%
CCSc1nc2sc3c(c2c(=O)n1-c1ccccc1)CCN(C)C3 | 81.6% | 3.29µM* | ? | -9.0%
COc1ccc(-c2ncccc2OC(=O)C23CC4CC(CC(C4)C2)C3)cc1OC | 14.3% | -27.4% | 1.4% | -0.1%
CN(Cc1ccccc1)N=Nc1ccccc1 | / | / | / | 43.7%
N#Cc1cc[n+](CC(=O)c2ccc(NC(=O)c3ccccc3)cc2)cc1 | 3.29µM* | 4.15µM* | 14.4% | ?
COc1ccc(-c2ccc(N(C)C)cc2)cc1[C@H]1[C@@H]2C=CCC[C@@]2(C)C(=O)N1Cc1ccccc1 | 9.28µM* | 9.28µM* | -2.1% | ?
CCOc1ccc(N(CC(=O)Nc2ccc(OC)cc2)C2=NC3CS(=O)(=O)CC3S2)cc1 (centres undefined) | 13.1µM* | 5.9% | 16.7% | -4.4%
C#CCOCCOCCOCCNc1nc(N2CCN(C(=O)[C@H]([C@@H](C)O)n3cc(CCCCN)nn3)CC2)nc(N2CCN(C(=O)[C@H](C)n3cc(CCCN=C(N)N)nn3)CC2)n1 | ? | 3.0% | 1.6%[8.37 µM] | -5.5%
CCOC(=O)c1c(NC(=O)Cn2nnc3ccccc32)sc2c1CCC(C)C2 (centres undefined) | / | ? | 1.58µM* | -6.0%
CC(=O)N1CCc2cc(S(=O)(=O)NCCC(=O)Nc3cc(C)cc(C)c3)ccc21 | 5.22µM* | ? | 23.0% | -7.3%
COc1cc(CCC(=O)Nc2ccc(Br)c(C(F)(F)F)c2)cc(OC)c1OC | ? | ? | ? | -11.4%
SMILES | Pf growth 96h | Pf growth 48h | HCV inh | AMA1 RON2 block
CCOC(=O)c1ccc(N2C=C(C(=O)OC)C(c3ccc(OC)c(O)c3)C(C(=O)OC)=C2)cc1 | -27.8% | / | ? | -11.4%
CCOc1ccc(-c2cc(C)[n+](CCN3CCOCC3)c(-c3ccc(OCC)cc3)c2)cc1 | 0.37µM* | 0.657µM* | -16.9% | -14.2%
O=C(Cc1nc2ccccc2[nH]c1=O)c1ccccc1 | 320.0% | 262.1% | -23.0% | 1.3%
CCN1CCN(CCNC(=O)c2ccc(/C=C3/Sc4ccccc4N(Cc4cccc(Cl)c4)C3=O)cc2)CC1 | ? | ? | 11.2µM* | ?
COCCOc1ccc(C(F)(F)F)cc1NC(=O)c1ccc(C(F)(F)F)cc1 | ? | 0.9% | -4.0% | -3.5%
O=C(NCCN1CCOCC1)c1cc(Cl)ccc1[N+](=O)[O-] | ? | -5.7% | -2.2% | /
CCCCCCCCCCCCCCCC(=O)OC[C@H](O)[C@H]1OC[C@@H](O)[C@@H]1O | -26.1% | -10.7% | / | /
COc1cc(OC)cc(C(=O)NNC(=O)CCc2nc3ccccc3c(=O)[nH]2)c1 | ? | -26.5% | 10.0% | 17.2%
CCOC(=O)[C@H]1[C@H]2COc3ccc(OC)cc3[C@@H]2N2C(=O)CN(Cc3ccccc3)C(=O)[C@@]12C | ? | 10.4µM* | 2.9% | 6.9%
CCc1nc2ccc(C)cc2c(C(=O)NC2CCCCC2C)c1C (centres undefined) | ? | -14.3% | -10.5% | -4.9%
COc1ccc(Cn2c(N)c(C#N)c3nc4ccccc4nc32)cc1 | ? | 4.65µM* | -5.2% | 13.3%
CCOC(=O)C1(c2ccccc2)CCN(CCC(=O)Nc2cccc(Br)c2)CC1 | ? | ? | 11.2µM* | -15.1%
COc1ccccc1C(c1nnnn1C(C)(C)C)N1CCN(C(=O)c2ccco2)CC1 (centres undefined) | ? | 4.65µM* | 8.6% | -6.0%
O=C(CCn1c(=S)oc2ccccc21)Nc1cccc(F)c1 | -10.7% | -27.9% | ? | 10.3%
CCCCc1cc(=O)oc2c(C)c(OCC(=O)NCC3CCC(C(=O)O)CC3)ccc12 (centres undefined) | 10.4µM* | 40.3% | -77.0% | 0.0%
COc1ccc(NC(C)C(=O)N/N=C/c2ccc([N+](=O)[O-])s2)cc1 (centres undefined) | 26.7% | ? | ? | -13.1%
CC(=O)Nc1sc2c(c1C(c1ccccn1)N1CCCC1)CCCC2 (centres undefined) | 10.4µM* | 9.28µM* | 13.4% | 65.9%
CCN(CCCl)c1cc(CN(C)C)cc(NC(=O)c2ccc(C(=O)Nc3cc(CN(C)C)cc(N(CC)CCCl)c3)cc2)c1 | / | / | 1.41µM* | 25.1µM*
CCOC(=O)C1(c2ccccc2)CCN(CCC(C#N)(c2ccccc2)c2ccccc2)CC1 | 1.9µM* | 1.9µM* | -57.8% | -20.1%
Cc1oc2c(CN3CCCC3)c(O)ccc2c(=O)c1-c1ccccc1 | 11.7µM* | ? | 1.1% | -3.5%
CCn1cc(C(=O)NCCCN2CCCC(C)C2)c(=O)c2cc(S(=O)(=O)N3CCc4ccccc4C3)ccc21 (centres undefined) | ? | ? | 11.2µM* | -18.8%
O=C(Cc1sc(-c2ccccc2Cl)nc1-c1ccccc1)Nc1ccc(F)cc1 | / | ? | 7.94µM* | 7.9%
Cc1nn(C(=O)c2c([N+](=O)[O-])cnn2C)c(C)c1Cl | -24.3% | -16.3% | -8.0% | -8.2%
Cc1ccc2nc(SC(C)C(=O)Nc3cccc([N+](=O)[O-])c3)[nH]c2c1 (centres undefined) | ? | ? | ? | 0.0%
O=C(c1ccc(Cl)cc1)N1CCN(c2ccnc3cc(Cl)ccc23)CC1 | 14.6% | 13.1µM* | ? | -7.3%

Screening data: PubChem BioAssay, National Center for Advancing Translational Sciences (NCATS)
